Bioassay records from PubChem BioAssay.
The list is not random: actives were taken first. Their share in the collection is about 8.7%.
AMA1-RON2 inh: inhibitors of Plasmodium falciparum AMA1-RON2 interaction; hit rate 0.2% among 360,000; AlphaScreen AMA1-biotinylated RON2 peptide binding; Potency, µM (doses to about 58.2 µM), most hits filed as inhibitors; further: nearly all actives have a fitted effect of over 45% in size
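AMA1 (3D7) with his tag at 25 nM final met compounds first, then biotinylated RON2 peptide at 25 nM; detection used donor plus acceptor beads, 10 µg/mL apiece, read by AlphaScreen after 30 min at room temperature.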
Pf growth 48h: P. falciparum growth inhibition at 48 hours (one generation) | Potency, µM (doses to about 28.7 µM), usual class: inhibitors | P. falciparum luciferase growth in erythrocytes, 48 h | hit rate 5.9% among 310,000
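Firefly luciferase activity from engineered P. falciparum reports growth; inhibitors lower the luminescent signal. Cultures contained 2% hematocrit erythrocytes at 0.1% final parasitemia.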
Pf growth 96h: inhibits malaria parasite growth, 96 h; P. falciparum luciferase reporter growth, 96 h; Potency, µM (top dose mostly 28.7 µM), usual class: inhibitors; hit rate 6.9% among 320,000; AID 504834
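Two parasite generations (96 h, 37 C, 5% CO2) of compound exposure in infected erythrocytes (0.05% parasitemia, 2% hematocrit). Luciferase-reporter P. falciparum; decreased luminescence indicates inhibited growth, aimed at apicoplast-acting delayed death.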
Vaccinia mCherry: vaccinia inhibition (mCherry reporter). hit rate 0.63% among 310,000. Vaccinia virus mCherry reporter infection, fluorescence. Potency, µM (series often up to 36.5 µM), usual class: inhibitors. AID 720579; calls by dose curve; tested in A549 cells; further: nearly all actives have a fitted effect of over 35% in size
Vaccinia Venus: inhibitors of vaccinia virus (Venus reporter) | Vaccinia virus Venus reporter expression, fluorescence | Potency, µM (highest dose often 36.5 µM), hits mostly inhibitors | hit rate 0.46% among 330,000; calls by dose curve; tested in A549 cells; further: nearly all actives have a fitted effect of over 30% in size
Each line names hits and unclear results; the compound was inactive in the other large screens. Unless noted, the call rests on the fitted dose curve; in most records, active means well fitted curve in the direction sought with a large enough effect; inconclusive means small, poorly fitted or top-dose-only effect, or another doubt; inactive means no such curve, though single readings can be large; an effect the other way counts as inactive or inconclusive.

CCOC(=O)c1cccc(NC(=O)C2CCN(S(=O)(=O)c3c(C)noc3/C=C/c3ccc(C)cc3)CC2)c1	Vaccinia mCherry inconclusive (no result: AMA1-RON2 inh, Pf growth 48h, Pf growth 96h)
COc1ccc(CCNC(=O)C(C)n2nc(C)c3c(C)n(-c4ccc(C)cc4)nc3c2=O)c(OC)c1 (stereo not given)	Pf growth 48h 13µM, Pf growth 96h 3.3µM, Vaccinia mCherry inconclusive, Vaccinia Venus inconclusive
CCN(CC)S(=O)(=O)c1ccc(C(=O)Nc2ccc3c(c2)OCCO3)cc1	Pf growth 48h 6.57µM, Pf growth 96h inconclusive (no result: Vaccinia mCherry, Vaccinia Venus)
COc1ccccc1N(CC(O)COc1ccccc1C)S(=O)(=O)c1ccccc1 (stereo not given)	Pf growth 48h inconclusive, Pf growth 96h 10µM
COC(=O)/C(=N/Nc1ccc(C)cc1)N1CCCc2ccccc21	AMA1-RON2 inh inconclusive, Pf growth 48h inconclusive, Pf growth 96h 12µM
CN(C)c1ccc(/C=C2\SC(N3CCCCC3)=NC2=O)cc1	Pf growth 96h 4.1µM (no result: Vaccinia mCherry, Vaccinia Venus)
COCCNC(=O)c1cnn(-c2ccc(C)cc2C)c1C1CCN(C(=O)OC(C)(C)C)CC1	none (no result: AMA1-RON2 inh, Pf growth 48h, Pf growth 96h)
CC(c1ccccc1)N1C(=O)CC(Sc2ncccc2C(=O)O)C1=O (stereo not given)	Pf growth 96h 2.1µM
O/N=C(/C[n+]1cccc(Br)c1)c1ccc2ccccc2c1	none (no result: AMA1-RON2 inh, Pf growth 48h, Pf growth 96h)
CN1C[C@H](C(=O)N[C@@]2(C)O[C@@]3(O)C4CCCN4C(=O)C(Cc4ccccc4)N3C2=O)C[C@H]2c3cccc4[nH]cc(c34)C[C@H]21 (stereo not given in full)	none (no result: AMA1-RON2 inh, Pf growth 48h, Pf growth 96h)
COc1cc2c(cc1OC)-c1c(OC)c(OC)cc3c1C(C2)N(C)CC3 (stereo not given)	Pf growth 48h 4.1µM
Cc1ccc2oc(-c3ccc(C)c(NC(=O)COc4ccc(Cl)cc4C)c3)nc2c1	none (no result: AMA1-RON2 inh, Pf growth 48h, Pf growth 96h)
Cc1cc(C)nc(/N=C2/NC(=O)CS2)n1	AMA1-RON2 inh inconclusive, Pf growth 96h inconclusive
O=C(COc1ccc(Cl)cc1)N1CCN(c2ccc([N+](=O)[O-])c(N3CCCCC3)c2)CC1	Pf growth 48h inconclusive, Pf growth 96h 10.4µM
N#Cc1ccc2c(c1)NC(=O)C1CCCN21 (stereo not given)	Pf growth 48h inconclusive
CC1(OC(=O)C2CCCC2)C(=O)C=C2C=C(c3ccsc3)N(CCCCO)C=C2C1=O (stereo not given)	Pf growth 48h inconclusive, Pf growth 96h inconclusive
O=C(O)c1sc2cccc(Cl)c2c1Cl	Pf growth 48h inconclusive, Pf growth 96h 1.3µM
CCOC(=O)C1=C(NC(=O)c2ccc(Br)o2)Nc2ccccc2N=C1	Pf growth 48h 1.65µM, Pf growth 96h 1.85µM (no result: Vaccinia mCherry, Vaccinia Venus)
CCOc1ccc(C(=O)N[C@H](C(=O)N2CCN(c3ncccn3)CC2)C(C)C)cc1	none (no result: Pf growth 48h, Pf growth 96h)
CCCC1CCCCN1 (stereo not given)	none (no result: AMA1-RON2 inh, Vaccinia mCherry, Vaccinia Venus)
COC(=O)[C@@]1(Cc2ccc(OC)cc2)[C@@H]2C(=CC(=O)[C@H]2CC(=O)C(=O)N(C)C)CN1C(=O)c1ccccc1	Pf growth 48h 15µM, Pf growth 96h 9.3µM, Vaccinia Venus inconclusive
COc1ccc(N(C)S(=O)(=O)c2cccc(C(=O)Nc3ccc(OC)nc3)c2)cc1	Pf growth 96h inconclusive (no result: AMA1-RON2 inh, Vaccinia mCherry, Vaccinia Venus)
COc1ccc(C)cc1N(C)C(=O)c1c2c(nc3ccccc13)C(=O)N(C1CCCCC1)C2	none (no result: AMA1-RON2 inh, Pf growth 48h, Pf growth 96h)
CC(=O)c1ccc(N2CCN(CC(O)COC(c3ccccc3)c3ccccc3)CC2)cc1 (stereo not given)	Pf growth 48h inconclusive
COC(=O)c1cccc(Nc2c(-c3cc(Br)ccc3O)nc3nc[nH]n23)c1	none (no result: AMA1-RON2 inh, Pf growth 48h, Pf growth 96h)
COc1ccc(Cc2nnc(SCC(=O)N3CCCC(C)C3)o2)cc1 (stereo not given)	Pf growth 48h 7.4µM, Pf growth 96h inconclusive (no result: Vaccinia mCherry, Vaccinia Venus)
COC(=O)[C@@]1(Cc2ccc(F)cc2)[C@H]2c3cc(C(=O)N4CCCC4)n(CCc4ccccn4)c3C[C@H]2CN1C(=O)c1ccccc1	Pf growth 48h 3.3µM, Pf growth 96h 2.1µM
CC(C)COc1ccc(CC(=O)NO)cc1	none (no result: AMA1-RON2 inh, Pf growth 48h, Pf growth 96h)
COc1ccccc1CCNC(=O)C(C)n1nc(C)c2c(C)n(-c3ccccc3)nc2c1=O (stereo not given)	Pf growth 96h 12µM
COc1ccccc1N(CC(O)Cn1nc(C)cc1C)S(=O)(=O)c1ccccc1 (stereo not given)	Pf growth 96h inconclusive
COc1ccc(C(=O)Nc2ccccc2-c2nnn(CC(N)=O)n2)cc1	Vaccinia Venus inconclusive (no result: Pf growth 48h, Pf growth 96h)
Cc1ccccc1-c1nc(CS(=O)(=O)CC(=O)NCC(C)c2ccccc2)c(C)o1 (stereo not given)	none (no result: AMA1-RON2 inh, Pf growth 48h, Pf growth 96h)
COc1ccc(CN2C=C3C(=O)C(C)(OC(=O)C4CCCC4)C(=O)C=C3C=C2c2ccsc2)cc1 (stereo not given)	Pf growth 48h inconclusive, Pf growth 96h inconclusive
Cn1c(/C(C#N)=C/c2ccc(O)cc2)nc2ccccc21	Pf growth 96h 2.3µM (no result: Vaccinia mCherry, Vaccinia Venus)
Cc1cc(C)n2nc(C(=O)NCC3Cc4cccc(-c5ccc(S(C)(=O)=O)cc5)c4O3)cc2n1 (stereo not given)	none (no result: AMA1-RON2 inh, Pf growth 48h, Pf growth 96h)
Cc1ccccc1C(=O)NCC(=O)OC(C)C(=O)NC(C)CCc1ccccc1 (stereo not given)	Pf growth 48h inconclusive, Pf growth 96h 12µM (no result: Vaccinia mCherry, Vaccinia Venus)
COc1ccc2c(c1)cc1c(=O)n(CC(=O)NC(C)C)nc(C)n12	none (no result: AMA1-RON2 inh, Pf growth 48h, Pf growth 96h)
